Measurements from PubChem BioAssay (NCI).
About 83,000 compounds went through this panel and 20% of them were active in at least one assay; those are over-represented in the sample as a whole.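 For each line, cells grew in 96-well plates with the test compound present at a single concentration for 48 hours.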 Activity calls are given as the source filed them. The calls were made as follows: active = growth percent below 10; inactive = the rest.

How the values were obtained:
Assay in all cases: NCI-60 one-dose screen, 48 h (100 = growth as untreated, 0 = no growth, -100 = all killed)
Details in all cases: 10 µM
DU-145 prostate = test system: DU-145 prostate
K-562 leukemia = test system: K-562 leukemia
MALME-3M melanoma = test system: MALME-3M melanoma
MDA-MB-231 breast = test system: MDA-MB-231 breast
RXF 393 renal = test system: RXF 393 renal
SF-268 CNS = test system: SF-268 CNS
SF-295 CNS = test system: SF-295 CNS
SF-539 CNS = test system: SF-539 CNS
UACC-257 melanoma = test system: UACC-257 melanoma
M14 melanoma = test system: M14 melanoma

Measured: growth

Cn1cc(-c2cc(N)n3nc(-c4c[nH]c5ccc(Br)cc45)cc3n2)c2cccnc21
active: DU-145 prostate -92.5% | K-562 leukemia -3.96% | MALME-3M melanoma -92.4% | MDA-MB-231 breast -85.6% | RXF 393 renal -85.2% | SF-268 CNS -45.7% | SF-295 CNS -91.9% | SF-539 CNS -97.7% | UACC-257 melanoma -84.3% | M14 melanoma -85.8%

O=C(c1ccc(Cl)cc1)C1[C@H](c2ccc(Br)cc2)[C@@H](c2ccccc2)NC12C(=O)Nc1ccccc12 (some centres not stated)
inactive: DU-145 prostate 12.4% | SF-268 CNS 12.1% | M14 melanoma 29.4%
active: K-562 leukemia -15.7% | MALME-3M melanoma -35.9% | MDA-MB-231 breast -60.1% | RXF 393 renal -59.8% | SF-295 CNS -54.5% | SF-539 CNS -57.7% | UACC-257 melanoma -2.88%

COc1ccc(C(=O)Nc2ccc(-c3ccc4c(c3)NC(=O)/C4=C\c3ccc[nH]3)cc2)cc1
active: DU-145 prostate -25.7% | RXF 393 renal 8.7% | SF-268 CNS 0.17% | SF-295 CNS -76.1%
inactive: K-562 leukemia 67.5% | MALME-3M melanoma 50.9% | MDA-MB-231 breast 25.6% | SF-539 CNS 76.8% | UACC-257 melanoma 77.5% | M14 melanoma 28.1%

N#Cc1c(-c2ccc(F)cc2)nc(SCc2ccc([N+](=O)[O-])cc2)nc1N1CCOCC1
active: RXF 393 renal 9.79%
inactive: DU-145 prostate 73.3% | K-562 leukemia 76.9% | MALME-3M melanoma 42.8% | MDA-MB-231 breast 47.1% | SF-268 CNS 49.3% | SF-295 CNS 41.5% | SF-539 CNS 26.2% | UACC-257 melanoma 54.2% | M14 melanoma 87.7%

CN1C(=O)/C(=C/c2nccs2)SC1=S
inactive: DU-145 prostate 91.2% | K-562 leukemia 66.8% | MALME-3M melanoma 82.1% | MDA-MB-231 breast 87.5% | RXF 393 renal 103% | SF-268 CNS 104% | SF-295 CNS 93.2% | SF-539 CNS 95.4% | UACC-257 melanoma 85.4% | M14 melanoma 87.2%

COc1ccc(/C(C)=N/N=C2C(=O)N(C)c3ccc(Br)cc32)cc1S(N)(=O)=O
inactive: DU-145 prostate 86.1% | K-562 leukemia 93.1% | MALME-3M melanoma 64.2% | MDA-MB-231 breast 56.7% | RXF 393 renal 57.4% | SF-268 CNS 33.4% | SF-295 CNS 47.4% | SF-539 CNS 43.3% | UACC-257 melanoma 83.1% | M14 melanoma 87.1%

COC(=O)C(Cc1ccc(O)c(O)c1)NC(=O)C(CSC/C=C(\C)CCCC(C)CCCC(C)CCCC(C)C)NC(C)=O (configuration not stated)
inactive: DU-145 prostate 75.5% | MALME-3M melanoma 87.4% | MDA-MB-231 breast 38.1% | RXF 393 renal 48.3% | SF-268 CNS 27.6% | UACC-257 melanoma 56.4% | M14 melanoma 13.9%
active: K-562 leukemia 5.33% | SF-295 CNS 1.8% | SF-539 CNS -34.7%

Cc1cc(C(F)(F)F)ccc1C(=O)Nc1sc2c(c1C#N)CCC(=O)C2
inactive: DU-145 prostate 20.3% | SF-268 CNS 17.1%
active: K-562 leukemia 2.39% | MALME-3M melanoma -82.5% | MDA-MB-231 breast -73.4% | RXF 393 renal -64.9% | SF-295 CNS -25.5% | SF-539 CNS -79.9% | UACC-257 melanoma -39.5% | M14 melanoma -59.2%

COC[C@@H](CC(C)C)N=C1N/C(=C\c2ccc3ncsc3c2)C(=O)N1C
active: MALME-3M melanoma 7.51% | MDA-MB-231 breast 0.748% | RXF 393 renal -19.2% | SF-539 CNS -15.6% | UACC-257 melanoma 6.69%
inactive: DU-145 prostate 20.9% | K-562 leukemia 17.7% | SF-268 CNS 19.1% | SF-295 CNS 23.2% | M14 melanoma 38.1%

CN(C)CCNC(=O)OCCCCOc1cc(O)c2c(=O)cc(-c3ccccc3)oc2c1
active: DU-145 prostate -27% | K-562 leukemia 8.72% | MALME-3M melanoma -96.8% | MDA-MB-231 breast -77.8% | SF-268 CNS -44.9% | SF-295 CNS -90.5% | SF-539 CNS -100% | UACC-257 melanoma -79.7% | M14 melanoma -75.1%

COc1ccc(/C=C/C(=O)c2ccc(NC(=O)CN3C(=O)NC(C)(c4ccccc4)C3=O)cc2)cc1 (configuration not stated)
inactive: DU-145 prostate 87.7% | K-562 leukemia 60.2% | MALME-3M melanoma 90.5% | MDA-MB-231 breast 87% | SF-268 CNS 67.3% | SF-295 CNS 76.1% | SF-539 CNS 80% | UACC-257 melanoma 92.4% | M14 melanoma 87.9%

CN1C(=O)N(C)C2SC(N/N=C/c3cccs3)=NC21 (configuration not stated)
inactive: DU-145 prostate 49.5% | K-562 leukemia 11.8% | MALME-3M melanoma 24.6% | MDA-MB-231 breast 27.3% | SF-268 CNS 35.7% | UACC-257 melanoma 50.3%
active: SF-295 CNS 7.99% | SF-539 CNS 4.32% | M14 melanoma 7.65%

COc1ccc(NC(=O)Cn2c(/C=C/c3ccc(N(C)C)cc3)nc3ccccc3c2=O)cc1
inactive: K-562 leukemia 58.8% | MDA-MB-231 breast 18.8% | SF-268 CNS 73% | SF-295 CNS 49.5% | UACC-257 melanoma 67.7% | M14 melanoma 81%
active: DU-145 prostate 6.75% | MALME-3M melanoma 7.28% | SF-539 CNS -60.2%

O=C(CNc1nc(-c2ccccc2)cs1)Nc1ccc(Cl)cc1[N+](=O)[O-]
inactive: DU-145 prostate 10.1%
active: K-562 leukemia 4.23% | MALME-3M melanoma -70.5% | MDA-MB-231 breast -66.7% | SF-268 CNS -58.4% | SF-295 CNS -49.7% | SF-539 CNS -86.8% | UACC-257 melanoma -17.2% | M14 melanoma -13.1%

CN(C)c1nc(NCCNS(=O)(=O)c2ccc(C(=O)/C=C/c3ccccc3)cc2)nc(Nc2ccc(F)cc2)n1
active: M14 melanoma 5.05%
inactive: DU-145 prostate 26.3% | K-562 leukemia 10.8% | MALME-3M melanoma 36.5% | MDA-MB-231 breast 17.7% | SF-268 CNS 32.4% | SF-295 CNS 23.1% | SF-539 CNS 26.7% | UACC-257 melanoma 54.8%

Nc1nc2c(F)c(F)c(F)c(F)c2s1
inactive: DU-145 prostate 114% | K-562 leukemia 93.1% | MALME-3M melanoma 103% | MDA-MB-231 breast 116% | RXF 393 renal 109% | SF-268 CNS 97.8% | SF-295 CNS 96% | SF-539 CNS 99% | UACC-257 melanoma 104% | M14 melanoma 113%

O=C(CSc1nnc(-c2c[nH]c3ccccc23)n1-c1ccccc1)Nc1ccc(C(=O)/C=C/c2ccc(Br)cc2)cc1
inactive: DU-145 prostate 96.4% | K-562 leukemia 69.1% | MALME-3M melanoma 98.5% | MDA-MB-231 breast 87.8% | SF-268 CNS 67% | SF-295 CNS 74.8% | SF-539 CNS 80.5% | UACC-257 melanoma 109% | M14 melanoma 102%

CC(=O)c1ccc(Nc2nc(SCCC(C)C)nc(-c3ccc(F)cc3)c2C#N)cc1
inactive: DU-145 prostate 61.1% | K-562 leukemia 63.9% | MALME-3M melanoma 72.7% | MDA-MB-231 breast 24.8% | SF-268 CNS 52.9% | SF-295 CNS 11.5% | SF-539 CNS 16.3% | UACC-257 melanoma 106% | M14 melanoma 84.7%
